Data as given in PubChem BioAssay AID492956 (The Scripps Research Institute Molecular Screening Center, 2010).
Hit rate of the full screen: of about 340,000 compounds, about 3,300 (0.97%) were called active.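 How the source made its calls: active means inhibition above the mean over all tested compounds plus 3 SD (cut at about 30% in these data); inactive means the rest.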 The full list was thinned out, with actives kept by preference.

These compounds were tested against Platelet-activating factor acetylhydrolase 2, cytoplasmic (Homo sapiens) (UniProt Q99487) (assay: inhibition of cytoplasmic PAF acetylhydrolase 2 – biochemical, fluorescence polarization, human, primary screen (AID 492956;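 further: inhibitors block probe labeling of enzyme so polarization drops; 0% = enzyme with DMSO and 100% = wells lacking PAFAH2 protein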)). Conditions: recombinant PAFAH2, FP-rhodamine activity probe, at 3.39 µM, hits give high values.
For Cc1cccc(N2C(=O)NC(=O)/C(=C\c3cnn(-c4ccccc4)c3)C2=O)c1, the inhibition was 38.8% (active).
For COc1ccc(C(=O)C2CCCN(Cc3ccc(C)s3)C2)cc1OC (stereo not given), the inhibition was 1.55% (inactive).
For O=C(COC(=O)c1ccccc1)Nc1ccc(Cl)cc1C(=O)c1ccccc1, the inhibition was 45% (active).
O=C1NC(=O)N(c2ccccc2)C(=O)/C1=C/c1ccc([N+](=O)[O-])s1 was tested, and the inhibition was 38.4% (active).
For NCCc1ccc(S(=O)(=O)F)cc1, the inhibition was 86% (active).
With CCN1CCN(c2nc3c(c(=O)[nH]2)CCC3)CC1 the inhibition was 1.82% (inactive).
Cc1ccc(S(=O)(=O)N(C)c2ccc(C(=O)NCC3(N(C)C)CCCCC3)cc2)cc1 was tested, and the inhibition was -2.88% (inactive).
CC12CCC(O)CC1CCC1C2CCC2(C)C(C(=O)CC(O)C(F)(F)F)CCC12 (stereo not given) was tested, and the inhibition was 2.7% (inactive).
With COc1ccc2[nH]c3c(c2c1)CCN[C@H]3C the inhibition was -4.46% (inactive).
In the case of CC(C)c1ccc(-n2c(O)c(/C=N/N3CCOCC3)c(=O)[nH]c2=S)cc1, the inhibition was -8.3% (inactive).
For CC12CCC3C(CCC4CC(=O)CCC43C)C1CC(=NO)C2=O (stereo not given), the inhibition was 5.08% (inactive).
For CC(C)CN1CCN(Cc2ccccc2C(F)(F)F)CC1CCO (stereo not given), the inhibition was 4.28% (inactive).
For CCc1nc2ccccc2c(=O)n1-c1cccc(OC)c1, the inhibition was 0.9% (inactive).
O=C1NC(=O)N(c2ccc(F)cc2)C(=O)/C1=C/c1ccc2c(c1)CCCN2Cc1ccccc1 was tested, and the inhibition was 6.73% (inactive).
With CC(Cc1cccs1)NCc1ccc(Cl)cc1 (stereo not given) the inhibition was 4.46% (inactive).
For O=C(N/N=C/c1c(O)n(C2CC2)c(=S)[nH]c1=O)c1ccccc1Cl, the inhibition was -27.8% (inactive).
CCN1CCN(c2ccc([N+](=O)[O-])cc2C#N)CC1 was tested, and the inhibition was 9.87% (inactive).
With Cc1c(C(=O)O)cccc1-n1c(C)cc(/C=C2\C(=O)NC(=O)N(c3ccc4c(c3)OCO4)C2=O)c1C the inhibition was 14.2% (inactive).
In the case of COc1ccccc1N=C1SCCCN1C, the inhibition was 5.93% (inactive).
For COc1ccc(N2C(=O)/C(=C/c3ccco3)C(=O)NC2=S)cc1, the inhibition was 59.1% (active).
COc1cccc(N2C(=O)NC(=O)/C(=C\c3cn(C)c4ccccc34)C2=O)c1 was tested, and the inhibition was 53% (active).
In the case of N=c1ccccn1Cc1ccccc1, the inhibition was 1.19% (inactive).
In the case of O=C(Cn1c(=O)n(CC2CS2)c2ccccc21)N1CCCCC1 (stereo not given), the inhibition was -1.23% (inactive).
In the case of C=CCN1C(=O)NC(=O)/C(=C/c2ccc(OCC(=O)Nc3ccc(C)cc3)cc2)C1=O, the inhibition was 5.48% (inactive).
CN1CCN(C(=S)SCC(=O)Nc2ccc(Cl)cc2C(=O)c2ccccc2)CC1 was tested, and the inhibition was 5.69% (inactive).
In the case of COc1ccc(-n2c(-c3ccccc3)nc3ccccc3c2=O)cc1, the inhibition was -4.87% (inactive).
O=C(CCNS(=O)(=O)c1ccccc1)Nc1ccc(Cl)cc1C(=O)c1ccccc1 was tested, and the inhibition was -0.4% (inactive).
With CCN(CC)C(=O)Oc1ccc(NC(=O)N2CCOCC2)cc1 the inhibition was 6.33% (inactive).
With C[C@]12CCCCC1=CC(=O)C1C2CC[C@@]2(C)C1C[C@@H](F)[C@@H]2O (stereo not given in full) the inhibition was 2.89% (inactive).
With Cc1ccnc(-n2c(C)cc(/C=C3\C(=O)NC(=S)N(C)C3=O)c2C)c1 the inhibition was -2.99% (inactive).
